Key:
Test in all cases: log2 ratio of Biotin-Ahx-Ub-VS probe labelling (fragment/DMSO); higher = less target engagement (more negative = stronger competition), active = hit call of the paper (q ≤ 0.05, log2 ratio ≤ -1)
Details in all cases: compound concentration: 200 uM; treatment time: 3 h
USP42 = molecular target: T1, USP42 (UniProt Q9H9J4)
T1 sequence (whole entry): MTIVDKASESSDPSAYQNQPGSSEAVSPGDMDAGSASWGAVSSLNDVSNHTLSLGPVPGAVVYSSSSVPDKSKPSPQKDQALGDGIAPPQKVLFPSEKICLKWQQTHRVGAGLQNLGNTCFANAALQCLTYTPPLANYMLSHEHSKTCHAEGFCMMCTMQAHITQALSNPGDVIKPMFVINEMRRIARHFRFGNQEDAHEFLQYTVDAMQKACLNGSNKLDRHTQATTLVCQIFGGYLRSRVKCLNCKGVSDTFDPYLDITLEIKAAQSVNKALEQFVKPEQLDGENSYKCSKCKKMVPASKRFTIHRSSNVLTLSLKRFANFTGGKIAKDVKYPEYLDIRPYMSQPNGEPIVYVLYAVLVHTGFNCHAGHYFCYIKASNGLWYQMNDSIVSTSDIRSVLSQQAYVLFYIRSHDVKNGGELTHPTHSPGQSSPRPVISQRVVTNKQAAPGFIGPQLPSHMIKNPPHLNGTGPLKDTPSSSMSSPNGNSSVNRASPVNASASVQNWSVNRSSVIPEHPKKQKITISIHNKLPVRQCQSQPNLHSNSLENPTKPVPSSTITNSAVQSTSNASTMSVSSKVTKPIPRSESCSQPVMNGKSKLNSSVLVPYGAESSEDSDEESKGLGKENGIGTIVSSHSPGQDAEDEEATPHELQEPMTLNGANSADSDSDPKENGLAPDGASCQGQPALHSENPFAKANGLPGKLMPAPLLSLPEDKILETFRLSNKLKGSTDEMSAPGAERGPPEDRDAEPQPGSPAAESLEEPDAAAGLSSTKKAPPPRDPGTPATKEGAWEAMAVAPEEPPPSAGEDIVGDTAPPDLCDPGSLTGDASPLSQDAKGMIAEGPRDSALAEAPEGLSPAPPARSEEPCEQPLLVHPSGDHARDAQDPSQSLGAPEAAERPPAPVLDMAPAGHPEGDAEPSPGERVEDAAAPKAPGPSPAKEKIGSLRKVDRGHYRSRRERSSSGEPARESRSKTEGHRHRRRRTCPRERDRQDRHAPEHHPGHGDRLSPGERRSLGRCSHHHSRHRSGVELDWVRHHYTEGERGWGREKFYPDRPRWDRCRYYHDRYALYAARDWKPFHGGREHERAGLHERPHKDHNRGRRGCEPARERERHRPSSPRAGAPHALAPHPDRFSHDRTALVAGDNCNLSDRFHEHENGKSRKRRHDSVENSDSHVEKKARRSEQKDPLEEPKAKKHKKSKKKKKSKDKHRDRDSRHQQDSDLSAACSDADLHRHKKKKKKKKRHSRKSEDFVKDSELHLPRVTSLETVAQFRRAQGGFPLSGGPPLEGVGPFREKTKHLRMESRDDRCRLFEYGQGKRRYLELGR
How it was run: (§1)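 HEK293T lysate, 495 µg per sample in Tris/CHAPS/IGEPAL buffer with protease inhibitors, was treated in triplicate with fragment at 200 µM or vehicle for 3 h and then with Biotin-Ahx-Ub-VS at 0.5 µM final for 1 h. Labelled DUBs were NeutrAvidin-enriched, digested with LysC and trypsin, and run by diaPASEF LC-MS/MS. Spectronaut label-free quantities were global-median-normalised, and values are average log2 fragment/vehicle ratios by unpaired t-test on proteins with ≥2 unique peptides.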

USP46 = USP46 (UniProt P62068)
How it was run: as §1

USP47 = molecular target: T2, USP47 (UniProt Q96K76)
T2 sequence (whole entry): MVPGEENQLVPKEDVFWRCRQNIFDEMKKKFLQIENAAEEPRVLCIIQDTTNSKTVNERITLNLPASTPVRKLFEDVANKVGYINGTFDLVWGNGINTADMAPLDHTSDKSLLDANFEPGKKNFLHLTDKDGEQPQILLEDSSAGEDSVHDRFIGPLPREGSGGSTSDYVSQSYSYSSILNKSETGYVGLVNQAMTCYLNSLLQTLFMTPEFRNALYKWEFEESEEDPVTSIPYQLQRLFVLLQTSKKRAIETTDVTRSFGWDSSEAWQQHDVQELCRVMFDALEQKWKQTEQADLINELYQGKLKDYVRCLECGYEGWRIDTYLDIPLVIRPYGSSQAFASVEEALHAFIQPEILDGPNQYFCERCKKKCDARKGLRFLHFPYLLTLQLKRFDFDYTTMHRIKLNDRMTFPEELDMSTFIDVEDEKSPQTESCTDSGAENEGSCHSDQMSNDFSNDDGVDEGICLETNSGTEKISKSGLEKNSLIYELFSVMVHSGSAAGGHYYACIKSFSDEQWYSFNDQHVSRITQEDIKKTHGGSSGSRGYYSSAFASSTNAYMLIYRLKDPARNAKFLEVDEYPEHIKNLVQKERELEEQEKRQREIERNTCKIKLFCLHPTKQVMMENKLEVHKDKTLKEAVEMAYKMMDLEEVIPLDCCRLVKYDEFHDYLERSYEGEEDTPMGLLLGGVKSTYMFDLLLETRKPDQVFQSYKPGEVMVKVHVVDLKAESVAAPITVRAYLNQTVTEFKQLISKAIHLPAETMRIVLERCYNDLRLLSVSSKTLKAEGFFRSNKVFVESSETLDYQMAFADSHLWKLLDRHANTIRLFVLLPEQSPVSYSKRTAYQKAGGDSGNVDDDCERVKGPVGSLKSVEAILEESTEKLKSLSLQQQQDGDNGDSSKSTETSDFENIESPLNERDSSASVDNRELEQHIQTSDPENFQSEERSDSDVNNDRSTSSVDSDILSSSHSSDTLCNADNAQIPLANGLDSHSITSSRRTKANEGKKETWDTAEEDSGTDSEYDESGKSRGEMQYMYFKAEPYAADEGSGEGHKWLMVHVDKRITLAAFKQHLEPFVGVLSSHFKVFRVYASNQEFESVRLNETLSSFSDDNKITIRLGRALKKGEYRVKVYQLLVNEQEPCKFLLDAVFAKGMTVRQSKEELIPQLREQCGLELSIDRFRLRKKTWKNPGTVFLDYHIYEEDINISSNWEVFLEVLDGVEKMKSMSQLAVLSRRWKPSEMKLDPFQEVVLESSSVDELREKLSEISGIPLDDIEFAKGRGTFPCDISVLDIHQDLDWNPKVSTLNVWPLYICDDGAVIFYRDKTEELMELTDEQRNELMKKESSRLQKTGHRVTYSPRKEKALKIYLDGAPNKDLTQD
How it was run: as §1

USP48 = molecular target: T3, USP48 (UniProt Q86UV5)
T3 sequence (whole entry): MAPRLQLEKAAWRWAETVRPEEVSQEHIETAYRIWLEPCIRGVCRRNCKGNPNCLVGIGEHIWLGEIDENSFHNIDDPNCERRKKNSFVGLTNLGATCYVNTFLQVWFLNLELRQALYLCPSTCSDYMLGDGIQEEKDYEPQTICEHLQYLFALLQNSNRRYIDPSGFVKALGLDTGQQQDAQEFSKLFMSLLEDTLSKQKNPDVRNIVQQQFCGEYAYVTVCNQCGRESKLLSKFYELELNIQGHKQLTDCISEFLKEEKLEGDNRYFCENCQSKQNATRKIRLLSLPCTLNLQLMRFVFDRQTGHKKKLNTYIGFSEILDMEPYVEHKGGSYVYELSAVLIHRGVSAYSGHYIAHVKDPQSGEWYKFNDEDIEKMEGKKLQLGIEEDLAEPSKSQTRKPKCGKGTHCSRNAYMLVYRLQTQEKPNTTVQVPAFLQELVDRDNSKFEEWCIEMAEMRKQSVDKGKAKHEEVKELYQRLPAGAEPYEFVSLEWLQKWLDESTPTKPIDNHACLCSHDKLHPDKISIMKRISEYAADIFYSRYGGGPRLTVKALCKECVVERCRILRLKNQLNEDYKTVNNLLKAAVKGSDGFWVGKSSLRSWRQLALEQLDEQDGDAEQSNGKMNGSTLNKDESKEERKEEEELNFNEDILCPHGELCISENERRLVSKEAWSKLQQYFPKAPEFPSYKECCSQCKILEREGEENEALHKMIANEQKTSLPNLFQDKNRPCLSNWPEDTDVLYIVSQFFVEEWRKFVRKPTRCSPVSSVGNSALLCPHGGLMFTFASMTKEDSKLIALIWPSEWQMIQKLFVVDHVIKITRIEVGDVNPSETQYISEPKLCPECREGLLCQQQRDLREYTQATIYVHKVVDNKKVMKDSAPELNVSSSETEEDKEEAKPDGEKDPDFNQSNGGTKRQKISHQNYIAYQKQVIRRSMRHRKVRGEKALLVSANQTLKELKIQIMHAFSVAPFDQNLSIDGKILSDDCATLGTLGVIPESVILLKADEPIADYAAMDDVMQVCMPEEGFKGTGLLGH
How it was run: as §1

USP5 = molecular target: T4, USP5 (UniProt P45974)
T4 sequence (whole entry): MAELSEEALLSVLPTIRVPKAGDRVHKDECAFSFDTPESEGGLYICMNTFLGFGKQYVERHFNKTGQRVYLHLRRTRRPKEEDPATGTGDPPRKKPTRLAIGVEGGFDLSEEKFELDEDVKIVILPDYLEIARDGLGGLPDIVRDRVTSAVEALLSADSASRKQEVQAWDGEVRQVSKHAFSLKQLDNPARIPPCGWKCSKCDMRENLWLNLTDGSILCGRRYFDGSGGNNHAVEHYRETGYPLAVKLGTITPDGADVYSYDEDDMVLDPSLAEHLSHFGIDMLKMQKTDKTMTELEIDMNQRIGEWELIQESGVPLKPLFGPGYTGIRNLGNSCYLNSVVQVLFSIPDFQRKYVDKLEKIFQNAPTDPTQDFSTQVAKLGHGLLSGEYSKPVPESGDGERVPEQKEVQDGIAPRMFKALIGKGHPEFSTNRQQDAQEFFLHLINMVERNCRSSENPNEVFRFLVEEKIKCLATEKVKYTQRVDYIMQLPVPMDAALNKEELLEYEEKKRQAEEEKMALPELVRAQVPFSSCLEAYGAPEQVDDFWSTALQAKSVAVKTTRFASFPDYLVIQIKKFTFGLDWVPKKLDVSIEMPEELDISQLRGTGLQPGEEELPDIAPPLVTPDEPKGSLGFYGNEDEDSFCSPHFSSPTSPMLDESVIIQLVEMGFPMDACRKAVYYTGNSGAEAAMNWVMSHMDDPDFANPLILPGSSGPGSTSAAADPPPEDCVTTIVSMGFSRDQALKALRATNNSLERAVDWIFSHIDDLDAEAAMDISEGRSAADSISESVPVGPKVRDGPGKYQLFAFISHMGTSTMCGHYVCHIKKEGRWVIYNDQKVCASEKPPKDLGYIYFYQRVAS
How it was run: as §1

USP54 = USP54 (UniProt Q70EL1)
How it was run: as §1

USP7 = USP7 (UniProt Q93009)
How it was run: as §1

USP8 = molecular target: T5, USP8 (UniProt P40818)
T5 sequence (whole entry): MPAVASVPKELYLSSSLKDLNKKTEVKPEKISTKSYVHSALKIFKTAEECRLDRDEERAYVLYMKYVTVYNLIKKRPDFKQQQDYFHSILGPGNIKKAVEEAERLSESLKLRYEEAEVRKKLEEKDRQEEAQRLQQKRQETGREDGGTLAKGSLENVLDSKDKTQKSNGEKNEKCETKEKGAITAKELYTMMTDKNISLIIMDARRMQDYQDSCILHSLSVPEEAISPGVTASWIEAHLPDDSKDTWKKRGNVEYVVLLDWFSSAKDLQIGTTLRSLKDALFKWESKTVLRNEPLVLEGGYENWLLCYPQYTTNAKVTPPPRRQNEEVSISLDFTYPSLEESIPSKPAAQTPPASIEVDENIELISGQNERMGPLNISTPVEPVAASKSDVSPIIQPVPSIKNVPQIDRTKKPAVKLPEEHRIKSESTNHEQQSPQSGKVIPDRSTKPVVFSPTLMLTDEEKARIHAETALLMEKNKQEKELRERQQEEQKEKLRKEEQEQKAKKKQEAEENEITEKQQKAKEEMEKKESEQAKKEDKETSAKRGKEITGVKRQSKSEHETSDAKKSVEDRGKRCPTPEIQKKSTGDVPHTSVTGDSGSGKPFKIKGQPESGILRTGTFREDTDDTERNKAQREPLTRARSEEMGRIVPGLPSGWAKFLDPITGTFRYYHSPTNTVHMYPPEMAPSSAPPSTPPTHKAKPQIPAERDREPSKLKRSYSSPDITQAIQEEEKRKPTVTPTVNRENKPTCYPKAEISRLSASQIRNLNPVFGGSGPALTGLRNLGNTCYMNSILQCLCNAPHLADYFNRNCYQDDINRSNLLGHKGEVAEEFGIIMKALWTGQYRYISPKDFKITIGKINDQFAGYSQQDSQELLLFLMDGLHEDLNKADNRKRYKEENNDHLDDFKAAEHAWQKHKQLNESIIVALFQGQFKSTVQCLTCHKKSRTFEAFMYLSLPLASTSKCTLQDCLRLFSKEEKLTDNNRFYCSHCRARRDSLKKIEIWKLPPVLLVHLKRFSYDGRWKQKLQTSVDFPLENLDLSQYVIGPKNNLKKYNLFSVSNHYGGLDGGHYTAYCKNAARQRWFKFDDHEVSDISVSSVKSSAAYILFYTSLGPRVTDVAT
How it was run: as §1

USP9X = USP9X (UniProt Q93008)
How it was run: as §1

UniProt O00487 = molecular target: UniProt O00487
How it was run: as §1

Measured: log2 ratio of Biotin-Ahx-Ub-VS probe labelling

Sequence of USP7 (Q93009 whole entry, looked up): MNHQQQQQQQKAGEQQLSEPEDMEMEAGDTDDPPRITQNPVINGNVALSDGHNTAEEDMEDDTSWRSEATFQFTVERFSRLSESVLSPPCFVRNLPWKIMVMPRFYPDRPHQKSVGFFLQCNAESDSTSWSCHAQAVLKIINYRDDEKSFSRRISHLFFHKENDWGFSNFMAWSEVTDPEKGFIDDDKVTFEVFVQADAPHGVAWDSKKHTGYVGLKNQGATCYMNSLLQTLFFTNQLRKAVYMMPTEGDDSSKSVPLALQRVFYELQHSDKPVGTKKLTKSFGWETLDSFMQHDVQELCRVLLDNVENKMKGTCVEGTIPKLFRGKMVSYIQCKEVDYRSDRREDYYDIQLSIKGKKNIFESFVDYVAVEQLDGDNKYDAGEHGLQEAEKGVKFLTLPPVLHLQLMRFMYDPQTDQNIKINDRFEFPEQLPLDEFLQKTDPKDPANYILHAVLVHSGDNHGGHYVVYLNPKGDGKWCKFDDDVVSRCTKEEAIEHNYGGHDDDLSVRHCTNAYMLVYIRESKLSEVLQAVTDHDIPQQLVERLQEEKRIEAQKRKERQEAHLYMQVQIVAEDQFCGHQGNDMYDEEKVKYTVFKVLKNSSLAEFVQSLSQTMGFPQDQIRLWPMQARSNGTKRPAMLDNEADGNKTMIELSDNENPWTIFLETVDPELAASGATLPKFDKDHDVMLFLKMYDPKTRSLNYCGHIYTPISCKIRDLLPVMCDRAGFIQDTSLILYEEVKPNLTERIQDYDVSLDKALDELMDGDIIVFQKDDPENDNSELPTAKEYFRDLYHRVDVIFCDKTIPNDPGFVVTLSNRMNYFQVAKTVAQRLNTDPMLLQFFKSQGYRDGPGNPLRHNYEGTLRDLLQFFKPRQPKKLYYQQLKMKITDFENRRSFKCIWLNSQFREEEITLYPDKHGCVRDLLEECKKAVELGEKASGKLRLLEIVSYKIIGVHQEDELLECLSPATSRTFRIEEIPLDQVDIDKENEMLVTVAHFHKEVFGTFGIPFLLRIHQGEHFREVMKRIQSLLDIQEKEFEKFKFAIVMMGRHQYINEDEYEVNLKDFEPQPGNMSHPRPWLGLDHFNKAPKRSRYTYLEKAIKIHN
Sequence of USP46 (P62068 whole entry): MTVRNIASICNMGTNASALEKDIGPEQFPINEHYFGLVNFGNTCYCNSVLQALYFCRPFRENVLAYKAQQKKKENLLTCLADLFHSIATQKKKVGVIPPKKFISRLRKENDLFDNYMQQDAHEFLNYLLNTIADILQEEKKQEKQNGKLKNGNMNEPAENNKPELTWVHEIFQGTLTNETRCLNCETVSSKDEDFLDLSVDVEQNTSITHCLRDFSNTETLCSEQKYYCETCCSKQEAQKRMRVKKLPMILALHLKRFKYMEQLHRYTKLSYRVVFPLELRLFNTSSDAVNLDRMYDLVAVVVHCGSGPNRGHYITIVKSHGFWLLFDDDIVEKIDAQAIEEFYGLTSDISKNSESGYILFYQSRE
Sequence of UniProt O00487 (O00487 whole entry): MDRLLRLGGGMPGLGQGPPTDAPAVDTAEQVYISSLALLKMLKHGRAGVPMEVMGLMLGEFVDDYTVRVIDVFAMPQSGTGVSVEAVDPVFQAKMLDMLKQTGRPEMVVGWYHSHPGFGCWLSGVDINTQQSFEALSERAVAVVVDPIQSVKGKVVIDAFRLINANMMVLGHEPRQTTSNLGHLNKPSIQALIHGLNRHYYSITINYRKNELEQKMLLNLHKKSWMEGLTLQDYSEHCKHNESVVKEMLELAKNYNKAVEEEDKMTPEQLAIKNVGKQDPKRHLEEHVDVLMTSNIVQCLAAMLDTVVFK
Sequence of USP9X (Q93008 whole entry): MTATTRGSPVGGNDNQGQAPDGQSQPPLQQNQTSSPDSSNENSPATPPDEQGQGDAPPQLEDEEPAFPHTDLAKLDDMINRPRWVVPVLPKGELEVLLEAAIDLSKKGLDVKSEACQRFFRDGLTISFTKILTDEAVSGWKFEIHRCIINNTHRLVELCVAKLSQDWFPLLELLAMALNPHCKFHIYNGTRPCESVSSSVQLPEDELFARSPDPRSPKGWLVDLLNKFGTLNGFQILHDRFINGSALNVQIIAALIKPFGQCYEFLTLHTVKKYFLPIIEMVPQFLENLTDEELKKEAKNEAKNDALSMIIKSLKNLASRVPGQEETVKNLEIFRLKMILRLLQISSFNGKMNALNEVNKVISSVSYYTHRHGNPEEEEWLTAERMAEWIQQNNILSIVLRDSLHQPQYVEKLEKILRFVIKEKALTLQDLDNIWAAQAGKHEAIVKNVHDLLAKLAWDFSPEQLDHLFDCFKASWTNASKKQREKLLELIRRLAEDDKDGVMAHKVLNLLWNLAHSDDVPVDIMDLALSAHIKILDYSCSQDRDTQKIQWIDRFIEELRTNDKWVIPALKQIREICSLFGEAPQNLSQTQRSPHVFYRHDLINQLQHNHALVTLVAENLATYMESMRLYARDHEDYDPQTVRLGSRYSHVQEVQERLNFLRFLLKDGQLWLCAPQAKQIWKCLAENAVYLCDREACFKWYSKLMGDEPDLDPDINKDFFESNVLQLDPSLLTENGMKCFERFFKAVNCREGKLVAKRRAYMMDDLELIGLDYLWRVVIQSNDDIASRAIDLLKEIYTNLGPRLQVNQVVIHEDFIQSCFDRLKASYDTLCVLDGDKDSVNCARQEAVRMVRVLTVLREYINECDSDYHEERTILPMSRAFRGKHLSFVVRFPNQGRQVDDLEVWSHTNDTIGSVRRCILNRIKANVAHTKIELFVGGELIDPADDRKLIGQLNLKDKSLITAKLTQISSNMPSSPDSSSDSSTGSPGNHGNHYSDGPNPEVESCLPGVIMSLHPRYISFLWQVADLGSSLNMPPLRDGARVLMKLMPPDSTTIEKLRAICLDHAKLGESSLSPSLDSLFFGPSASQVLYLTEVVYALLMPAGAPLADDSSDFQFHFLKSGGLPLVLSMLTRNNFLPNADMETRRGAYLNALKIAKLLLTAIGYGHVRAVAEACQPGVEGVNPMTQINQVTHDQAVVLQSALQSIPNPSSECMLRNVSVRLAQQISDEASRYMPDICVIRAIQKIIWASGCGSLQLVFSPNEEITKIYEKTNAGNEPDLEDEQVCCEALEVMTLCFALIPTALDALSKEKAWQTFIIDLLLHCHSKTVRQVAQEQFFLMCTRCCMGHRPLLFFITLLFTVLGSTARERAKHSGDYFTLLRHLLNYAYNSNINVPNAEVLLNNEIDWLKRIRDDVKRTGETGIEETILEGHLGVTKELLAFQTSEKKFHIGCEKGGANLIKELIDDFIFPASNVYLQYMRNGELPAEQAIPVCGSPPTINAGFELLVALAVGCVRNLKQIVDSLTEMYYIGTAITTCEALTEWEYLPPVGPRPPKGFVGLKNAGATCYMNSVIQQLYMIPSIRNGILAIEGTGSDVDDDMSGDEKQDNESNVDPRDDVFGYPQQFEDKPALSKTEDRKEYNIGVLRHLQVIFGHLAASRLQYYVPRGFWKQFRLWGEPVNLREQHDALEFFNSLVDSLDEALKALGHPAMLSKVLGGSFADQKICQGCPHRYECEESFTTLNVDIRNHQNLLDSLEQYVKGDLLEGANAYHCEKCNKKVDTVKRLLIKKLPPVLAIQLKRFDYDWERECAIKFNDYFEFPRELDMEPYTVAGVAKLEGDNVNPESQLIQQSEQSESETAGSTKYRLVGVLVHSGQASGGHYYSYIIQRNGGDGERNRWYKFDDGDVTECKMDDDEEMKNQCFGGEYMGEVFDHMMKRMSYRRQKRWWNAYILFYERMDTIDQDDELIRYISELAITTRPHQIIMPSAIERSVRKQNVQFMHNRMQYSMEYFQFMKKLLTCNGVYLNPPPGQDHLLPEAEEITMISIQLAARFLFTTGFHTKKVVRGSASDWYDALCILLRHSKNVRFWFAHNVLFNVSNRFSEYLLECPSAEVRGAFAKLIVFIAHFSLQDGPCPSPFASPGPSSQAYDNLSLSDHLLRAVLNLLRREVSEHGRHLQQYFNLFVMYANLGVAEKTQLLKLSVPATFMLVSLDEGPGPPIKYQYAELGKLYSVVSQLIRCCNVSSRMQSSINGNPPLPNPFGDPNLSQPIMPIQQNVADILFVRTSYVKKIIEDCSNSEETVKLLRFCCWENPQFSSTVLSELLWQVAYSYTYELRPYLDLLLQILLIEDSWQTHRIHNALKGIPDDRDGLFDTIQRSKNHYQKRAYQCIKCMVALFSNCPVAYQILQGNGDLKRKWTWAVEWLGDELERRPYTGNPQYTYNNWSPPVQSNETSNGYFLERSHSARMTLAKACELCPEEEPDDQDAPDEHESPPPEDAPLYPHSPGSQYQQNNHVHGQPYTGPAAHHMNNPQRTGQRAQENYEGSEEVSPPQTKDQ

Cc1cc(C(=O)NC2CCN(C(=O)CCl)CC2)no1
inactive: USP42 -0.284 | USP46 -0.048 | USP47 -0.0545 | USP48 -0.0815 | USP5 0.0506 | USP54 -0.176 | USP7 -0.222 | USP8 -0.0431 | USP9X -0.158 | UniProt O00487 -0.138

Reference: the supplement of paper PMC11732987, “Enantioselective OTUD7B fragment discovery through chemoproteomics screening and high-throughput optimisation” (Communications Chemistry, 2025)
